# Platelet DG rel: platelet dense granule release activity; human platelet-rich plasma, SFLLRN dense granule ATP release, luminescence; inhibition, %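 (compounds screened at 7.5 µM in platelet-rich plasma)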; 300,000 tested, 0.22% active;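 active = mean replicate score, as percent of positive control, at or above 50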
# SENP8 block-1: inhibitors of human SENP8 protease. Q96LD8. purified SENP8, Z-RLRGG-aminoluciferin cleavage, luminescence. inhibition, % at 10 µM. 330,000 tested, 1.2% active; in the data active = inhibition above about 50%
# SENP6 block: inhibitors of human SENP6 protease | AID 2599 | inhibition, % at 10 µM | Recombinant SENP6 catalytic domain, aminoluciferin luminescence | Q9GZR1 | 330,000 tested, 1.8% active;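 active = inhibition above about 50% at the single tested dose, limit read from the data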;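 note: plate controls were DMSO wells with enzyme for no effect and DMSO wells lacking enzyme for full effect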
# SENP8 block-2: inhibitors of human SENP8 protease | recombinant SENP8, Nedd8 substrate fluorescence | Q96LD8 | AID 602440 | inhibition, % at 20 µM | 360,000 tested, 0.64% active; in the data active = inhibition mostly above about 40%, no sharp cut-off; inactive = mostly below about 27%
# SENP7 block: inhibitors of human SENP7 protease. inhibition, % at 5 µM. Q9BQF6. 330,000 tested, 1.5% active. recombinant SENP7, Z-RLRGG-aminoluciferin luminescence, 40 min. AID 434973;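 active = inhibition above about 50% at the single test dose, limit read from the data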;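 note: plate controls were DMSO with enzyme for no effect and no enzyme buffer wells for full effect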
# Target sequence (Q9BQF6 706-1050 limits assumed): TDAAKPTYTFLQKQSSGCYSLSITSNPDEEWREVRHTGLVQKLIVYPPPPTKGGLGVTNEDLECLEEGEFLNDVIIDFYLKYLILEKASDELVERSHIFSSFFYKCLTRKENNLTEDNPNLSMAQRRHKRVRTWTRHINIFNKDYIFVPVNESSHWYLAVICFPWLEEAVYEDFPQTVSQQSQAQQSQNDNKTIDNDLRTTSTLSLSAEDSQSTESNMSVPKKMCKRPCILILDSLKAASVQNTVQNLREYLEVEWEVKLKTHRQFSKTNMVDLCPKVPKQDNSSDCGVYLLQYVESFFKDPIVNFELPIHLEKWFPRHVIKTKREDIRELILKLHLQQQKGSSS
# Starred values were filed as active, the others as inactive; x = not tested or not shown. An excerpt weighted towards active compounds, which were near 2.4% of everything screened.
SMILES,Platelet DG rel,SENP8 block-1,SENP6 block,SENP8 block-2,SENP7 block
O=C(Cc1ccc(OCc2ccccc2)cc1)NCc1ccc2c(c1)OCO2,x,x,x,7.1,x
O=C1NNC(c2ccccc2)=N/C1=C\c1ccccc1Cl,x,x,x,117.2*,x
COc1cccc(/C=C2\SC(=S)N(CCCC(=O)N3CCCCC3)C2=O)c1,17.6,2.3,28.8,25.5*,-4.5
Cc1nc2ccc([N+](=O)[O-])cc2[nH]1,-8.1,1.1,-13.4,-5.7,3.1
O=C(N/N=C/c1cccc(Oc2ccccc2)c1)c1ccccc1Br,-1.7,-21.5,-31.6,8.4,9.7
C/C(=N\NC(=O)c1cccs1)c1ccc2c(c1)OCO2,-1.3,-11.3,-11.7,-26.7,-4.0
COc1ccc(C(=O)COC(=O)CNC(=O)c2ccc(OC)cc2)cc1,13.4,-2.2,-0.8,5.9,9.4
CC(=O)Nc1ccc(S(=O)(=O)Oc2cccc(/C=N/N=C3/NC(=O)C(CC(=O)O)S3)c2)cc1 (stereo not given),3.6,0.4,18.9,15.0,2.2
O=C(NNC(=O)c1ccc(NC(=O)c2ccccc2)cc1)c1ccc(F)cc1,-1.1,5.5,3.9,-15.8,1.2
Cc1cccc2sc(NNC(=O)c3cc(=O)c4ccccc4o3)nc12,10.0,96.0*,98.3*,11.9,88.7*
O=c1[nH]c2cc3c(cc2cc1CN(CCc1ccccc1)Cc1nnnn1C1CCCC1)OCCO3,49.8*,x,x,x,x
COc1cccc(NC2=C(NCCO)C(=O)c3ccccc3C2=O)c1,7.2,22.7,20.4,53.7*,6.1
Cc1nc(C(F)(F)F)ccc1C(=O)N1CCC1(C)C(=O)NS(=O)(=O)c1ccc(C(C)(C)C)cc1 (stereo not given),x,x,x,3.2,x
CCOc1cc(C2CC(=O)N3CN(C4CCCCC4)CSC3=C2C#N)ccc1O (stereo not given),-1.7,-0.7,13.9,66.3*,25.2
CCOc1ccc(-c2nnc(-c3ccc(OC)cc3)o2)cc1,-11.3,-17.7,-4.4,-431.9,-11.7
Cc1ccc(C(NC(=O)C(C)C)c2cc([N+](=O)[O-])c3cccnc3c2O)cc1 (stereo not given),17.0,0.6,1.6,54.7*,-4.7
Cc1ccc(/C=C2\SC(=S)N(C3CCS(=O)(=O)C3)C2=O)o1 (stereo not given),6.6,-6.0,23.1,55.6*,11.3
C(=C\c1nc(-c2cccnc2)no1)/c1ccccc1,-6.9,13.3,-20.6,-3.4,33.2
COc1ccc(C(=O)N/C(=C\c2ccc3c(c2)OCO3)C(=O)N2CCOCC2)cc1,-3.1,-0.9,-19.7,-9.8,-4.8
O=C(NCc1ccco1)c1cccs1,9.4,4.8,2.8,14.6,4.4
CC1=NN(c2ccccc2)C(=O)/C1=C\c1cc(C)n(-c2cccnc2)c1C,-6.9,3.0,-5.5,41.8*,-4.1
CC1(C)CC(N2CCC(=O)NC2=S)CC(C)(C)N1,68.8*,-4.4,-18.4,16.7,-2.8
CC(=O)N1CC2(c3ccccc3)CN(C(C)=O)CC(c3ccccc3)(C1)C2=O,-0.8,0.8,69.8*,15.7,0.5
O=C(NCCN1CCN(Cc2ccccc2)CC1)c1ccc(CS(=O)(=O)c2ccc(Br)cc2)o1,0.2,-4.3,3.0,14.2,1.9
Cc1ccc(O)c(N=NC2=C(O)CC(C)(C)CC2=O)c1,24.2,-3.3,-19.2,42.1*,-4.4
SMILES,Platelet DG rel,SENP8 block-1,SENP6 block,SENP8 block-2,SENP7 block
O=Cc1nccc2ccccc12,x,x,x,-8.6,x
O=C(O)c1ccc(CSC2CCCCC2)cc1,-1.5,50.9*,58.4*,16.1,7.0
COc1ccc(-c2cn3cccc(C)c3n2)cc1F,0.9,48.2,4.6,-298.0,60.0*
CCn1c2ccccc2c2cc(NC(=O)CSc3nnc(-c4cccc(Cl)c4)o3)ccc21,61.1*,10.1,-4.6,7.4,1.5
COc1ccc(C(=O)Nc2ccccc2C(=O)NCc2cccnc2)cc1OC,4.9,-1.2,0.7,-14.0,-2.5
CC[C@@]1(C(=O)OC)N[C@H](CN(C)C(=O)COc2ccccc2)[C@@H]2C(=O)N(C)C(=O)[C@@H]21,x,5.2,-16.1,11.6,-11.5
N#CC1=C(c2ccccc2)/C(=C/c2ccccc2)OC1=O,1.2,7.4,-10.6,-37.4,-2.8
Cc1ccccc1Nc1nc(N)nc(COC(=O)CCNS(=O)(=O)c2ccccc2)n1,3.1,-6.1,-2.7,6.3,3.8
CCOC(=O)C1(Cc2cccc(OC)c2)CCN(CC=C(C)C)CC1,57.4*,-11.3,-26.6,25.9,1.9
N#CC(c1ccc(O)cc1)N1CCN(C(C#N)c2ccc(O)cc2)CC1 (stereo not given),x,x,x,11.2,x
CCc1ccc(S(=O)(=O)/N=C2\C=C(Nc3cccc(C(=O)O)c3)C(=O)c3ccccc32)cc1,-5.1,95.0*,92.4*,69.6*,46.7
CC(=O)Nc1ccc(NC(=O)[C@@H](NC(=O)c2ccccc2F)C(C)C)cc1,2.0,-3.4,-2.1,18.7,8.1
Cc1cccc(-c2cc3c(N=O)c4ccccc4c-3n[nH]2)c1,42.2,10.5,96.2*,4.3,99.5*
Cc1cc(C)c(NC(=O)C2CCCN2CCC(C)C)c(C)c1 (stereo not given),5.0,-1.8,-2.6,23.0,-0.8
CS(=O)(=O)N1N=C(c2ccc(Cl)cc2)CC1c1cccs1 (stereo not given),3.8,20.7,51.1*,8.1,40.1
